The record followed here is ChEMBL document CHEMBL2218924, “A broad activity screen in support of a chemogenomic map for kinase signalling research and drug discovery” (Biochem J, 2013).

The target in experiment [1] is Homeodomain-interacting protein kinase 3 (Homo sapiens) (UniProt Q9H422). The conditions noted are these: at 10 µM.
The target in experiment [2] is T1, Serine/threonine-protein kinase haspin (Homo sapiens) (UniProt Q8TF76).
T1 sequence (whole entry): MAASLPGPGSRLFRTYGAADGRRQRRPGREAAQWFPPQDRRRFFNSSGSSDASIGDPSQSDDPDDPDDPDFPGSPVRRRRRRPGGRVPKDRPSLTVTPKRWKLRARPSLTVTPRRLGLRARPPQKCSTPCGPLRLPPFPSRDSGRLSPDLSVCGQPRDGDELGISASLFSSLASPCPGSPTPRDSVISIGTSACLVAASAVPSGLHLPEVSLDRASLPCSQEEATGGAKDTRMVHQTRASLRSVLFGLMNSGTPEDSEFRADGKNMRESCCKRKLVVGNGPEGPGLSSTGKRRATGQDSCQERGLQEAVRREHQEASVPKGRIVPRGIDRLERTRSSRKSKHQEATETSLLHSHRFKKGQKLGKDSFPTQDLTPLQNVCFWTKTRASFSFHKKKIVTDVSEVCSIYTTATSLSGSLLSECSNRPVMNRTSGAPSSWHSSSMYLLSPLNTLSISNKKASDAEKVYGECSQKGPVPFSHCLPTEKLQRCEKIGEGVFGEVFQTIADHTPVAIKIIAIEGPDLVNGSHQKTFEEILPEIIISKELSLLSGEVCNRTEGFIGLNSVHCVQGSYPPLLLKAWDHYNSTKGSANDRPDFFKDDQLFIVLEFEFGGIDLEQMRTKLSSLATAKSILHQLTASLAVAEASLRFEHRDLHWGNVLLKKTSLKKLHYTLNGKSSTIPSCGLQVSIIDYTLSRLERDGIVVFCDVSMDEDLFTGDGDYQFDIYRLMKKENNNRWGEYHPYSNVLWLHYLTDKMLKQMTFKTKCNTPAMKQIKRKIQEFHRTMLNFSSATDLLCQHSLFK
The conditions noted are these: at 1 µM.

For experiment [3], the target named is T1, Serine/threonine-protein kinase haspin (Homo sapiens). The conditions noted are these: at 10 µM.
Experiment [4] has as its target Tyrosine-protein kinase HCK (Homo sapiens) (UniProt P08631). Particulars: at 1 µM; call rule not given here.
The target is the same in experiment [5]. Particulars: at 10 µM.
Experiment [6] has the same target. Particulars: at 1 µM. This is another data set of the same source.
The target is the same in experiment [7]. Particulars: at 10 µM. The source holds these as a separate data set.
In experiment [8] the target is Insulin-like growth factor 1 receptor (Homo sapiens) (UniProt P08069). Particulars: at 1 µM.
For experiment [9] the target is unchanged. The conditions noted are these: at 10 µM.
In experiment [10] the target is T2, Protein kinase C zeta type (Homo sapiens) (UniProt Q05513).
T2 sequence (whole entry): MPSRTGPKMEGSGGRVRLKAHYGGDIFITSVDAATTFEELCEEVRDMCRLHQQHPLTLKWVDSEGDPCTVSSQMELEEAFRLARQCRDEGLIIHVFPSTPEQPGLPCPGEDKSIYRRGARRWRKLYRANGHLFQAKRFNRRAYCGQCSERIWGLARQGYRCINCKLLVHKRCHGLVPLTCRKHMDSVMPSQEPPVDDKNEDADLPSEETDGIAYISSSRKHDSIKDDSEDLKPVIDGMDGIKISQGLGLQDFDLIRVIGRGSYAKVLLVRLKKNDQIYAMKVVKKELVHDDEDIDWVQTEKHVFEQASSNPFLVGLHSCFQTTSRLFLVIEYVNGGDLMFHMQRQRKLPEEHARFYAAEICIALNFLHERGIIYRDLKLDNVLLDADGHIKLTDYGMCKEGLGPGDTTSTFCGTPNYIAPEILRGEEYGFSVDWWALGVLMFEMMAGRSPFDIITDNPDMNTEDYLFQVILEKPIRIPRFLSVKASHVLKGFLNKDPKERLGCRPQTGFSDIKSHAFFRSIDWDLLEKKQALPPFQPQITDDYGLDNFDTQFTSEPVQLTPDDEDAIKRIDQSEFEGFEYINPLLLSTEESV
The conditions noted are these: at 10 µM.

The target of experiment [11] is Protein kinase C eta type (Homo sapiens) (UniProt P24723). Particulars: at 1 µM.
For experiment [12] the target is unchanged. The conditions noted are these: at 10 µM.
Experiment [13] has as its target Protein kinase C theta type (Homo sapiens) (UniProt Q04759). The conditions noted are these: at 1 µM.
The target is the same in experiment [14]. Particulars: at 10 µM.
In experiment [15] the target is T3, Protein kinase C iota type (Homo sapiens) (UniProt P41743).
T3 sequence (whole entry): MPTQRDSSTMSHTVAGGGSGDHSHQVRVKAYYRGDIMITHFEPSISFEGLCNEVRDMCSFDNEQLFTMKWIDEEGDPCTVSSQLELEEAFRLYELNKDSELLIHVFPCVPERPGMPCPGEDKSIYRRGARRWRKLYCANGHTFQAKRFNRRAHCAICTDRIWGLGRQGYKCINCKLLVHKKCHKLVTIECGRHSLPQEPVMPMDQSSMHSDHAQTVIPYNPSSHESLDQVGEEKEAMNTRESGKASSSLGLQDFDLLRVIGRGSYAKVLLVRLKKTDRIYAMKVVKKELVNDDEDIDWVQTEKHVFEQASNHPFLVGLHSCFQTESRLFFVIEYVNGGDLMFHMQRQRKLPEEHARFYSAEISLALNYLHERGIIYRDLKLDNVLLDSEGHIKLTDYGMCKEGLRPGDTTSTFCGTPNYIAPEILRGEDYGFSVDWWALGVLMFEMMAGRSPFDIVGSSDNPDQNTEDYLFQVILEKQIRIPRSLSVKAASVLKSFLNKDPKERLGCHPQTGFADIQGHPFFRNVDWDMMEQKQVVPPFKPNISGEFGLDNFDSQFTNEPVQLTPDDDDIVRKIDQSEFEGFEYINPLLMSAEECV
The conditions noted are these: at 1 µM.

Experiment [16] deals with T3, Protein kinase C iota type (Homo sapiens). Particulars: at 10 µM.
Experiment [17] concerns the target T4, Serine/threonine-protein kinase D1 (Homo sapiens) (UniProt Q15139).
T4 sequence (whole entry): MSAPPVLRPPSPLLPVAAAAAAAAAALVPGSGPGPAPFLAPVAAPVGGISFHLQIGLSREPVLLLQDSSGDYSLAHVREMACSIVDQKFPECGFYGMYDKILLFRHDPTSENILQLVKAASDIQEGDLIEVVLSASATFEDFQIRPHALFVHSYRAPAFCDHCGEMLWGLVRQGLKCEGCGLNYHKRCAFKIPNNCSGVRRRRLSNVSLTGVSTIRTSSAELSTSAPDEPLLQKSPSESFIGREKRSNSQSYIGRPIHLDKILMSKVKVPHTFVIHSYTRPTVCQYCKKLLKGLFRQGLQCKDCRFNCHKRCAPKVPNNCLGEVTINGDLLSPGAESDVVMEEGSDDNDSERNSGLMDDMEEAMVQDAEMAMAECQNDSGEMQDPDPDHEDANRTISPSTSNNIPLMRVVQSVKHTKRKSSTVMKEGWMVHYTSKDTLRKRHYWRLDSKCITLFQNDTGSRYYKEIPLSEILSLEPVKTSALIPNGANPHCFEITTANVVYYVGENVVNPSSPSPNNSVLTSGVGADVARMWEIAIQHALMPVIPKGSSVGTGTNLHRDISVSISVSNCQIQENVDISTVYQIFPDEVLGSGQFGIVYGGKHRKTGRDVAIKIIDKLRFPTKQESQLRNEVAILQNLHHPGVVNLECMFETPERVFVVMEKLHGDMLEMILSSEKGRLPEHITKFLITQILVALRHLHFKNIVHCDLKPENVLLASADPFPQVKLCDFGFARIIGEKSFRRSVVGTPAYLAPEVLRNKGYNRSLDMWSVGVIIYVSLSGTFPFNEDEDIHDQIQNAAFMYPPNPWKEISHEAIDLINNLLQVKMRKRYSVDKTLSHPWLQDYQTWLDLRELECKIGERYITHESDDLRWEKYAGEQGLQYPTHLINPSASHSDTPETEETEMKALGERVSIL
The conditions noted are these: at 1 µM.

Experiment [18] addresses T4, Serine/threonine-protein kinase D1 (Homo sapiens). The conditions noted are these: at 10 µM.
The target of experiment [19] is T5, Serine/threonine-protein kinase D2 (Homo sapiens) (UniProt Q9BZL6).
T5 sequence (whole entry): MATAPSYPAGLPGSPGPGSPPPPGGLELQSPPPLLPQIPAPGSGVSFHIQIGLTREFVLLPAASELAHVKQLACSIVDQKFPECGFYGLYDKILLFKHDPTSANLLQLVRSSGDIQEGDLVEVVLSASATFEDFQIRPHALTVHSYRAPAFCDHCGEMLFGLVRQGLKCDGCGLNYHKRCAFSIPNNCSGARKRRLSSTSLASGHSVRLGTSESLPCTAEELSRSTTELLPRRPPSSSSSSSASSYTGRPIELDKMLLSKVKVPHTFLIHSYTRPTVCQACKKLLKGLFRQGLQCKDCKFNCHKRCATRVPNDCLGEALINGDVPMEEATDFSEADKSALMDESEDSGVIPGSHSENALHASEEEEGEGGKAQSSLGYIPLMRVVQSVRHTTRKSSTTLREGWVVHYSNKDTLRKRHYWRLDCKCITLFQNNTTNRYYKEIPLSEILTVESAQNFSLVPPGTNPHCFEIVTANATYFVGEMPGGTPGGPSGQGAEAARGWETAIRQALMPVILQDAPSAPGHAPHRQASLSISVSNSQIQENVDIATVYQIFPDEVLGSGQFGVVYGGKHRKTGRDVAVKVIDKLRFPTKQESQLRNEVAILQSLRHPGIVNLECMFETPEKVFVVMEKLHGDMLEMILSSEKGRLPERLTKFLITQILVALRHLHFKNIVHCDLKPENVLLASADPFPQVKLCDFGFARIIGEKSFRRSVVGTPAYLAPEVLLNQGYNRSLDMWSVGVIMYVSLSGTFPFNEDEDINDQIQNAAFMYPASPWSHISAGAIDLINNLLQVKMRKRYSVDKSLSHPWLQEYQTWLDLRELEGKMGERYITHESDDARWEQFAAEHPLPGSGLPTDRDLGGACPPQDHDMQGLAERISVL
Particulars: at 1 µM.

The target of experiment [20] is T5, Serine/threonine-protein kinase D2 (Homo sapiens). Particulars: at 10 µM.

Chain of Homeodomain-interacting protein kinase 3 (Homo sapiens) (Q9H422 whole entry, looked up): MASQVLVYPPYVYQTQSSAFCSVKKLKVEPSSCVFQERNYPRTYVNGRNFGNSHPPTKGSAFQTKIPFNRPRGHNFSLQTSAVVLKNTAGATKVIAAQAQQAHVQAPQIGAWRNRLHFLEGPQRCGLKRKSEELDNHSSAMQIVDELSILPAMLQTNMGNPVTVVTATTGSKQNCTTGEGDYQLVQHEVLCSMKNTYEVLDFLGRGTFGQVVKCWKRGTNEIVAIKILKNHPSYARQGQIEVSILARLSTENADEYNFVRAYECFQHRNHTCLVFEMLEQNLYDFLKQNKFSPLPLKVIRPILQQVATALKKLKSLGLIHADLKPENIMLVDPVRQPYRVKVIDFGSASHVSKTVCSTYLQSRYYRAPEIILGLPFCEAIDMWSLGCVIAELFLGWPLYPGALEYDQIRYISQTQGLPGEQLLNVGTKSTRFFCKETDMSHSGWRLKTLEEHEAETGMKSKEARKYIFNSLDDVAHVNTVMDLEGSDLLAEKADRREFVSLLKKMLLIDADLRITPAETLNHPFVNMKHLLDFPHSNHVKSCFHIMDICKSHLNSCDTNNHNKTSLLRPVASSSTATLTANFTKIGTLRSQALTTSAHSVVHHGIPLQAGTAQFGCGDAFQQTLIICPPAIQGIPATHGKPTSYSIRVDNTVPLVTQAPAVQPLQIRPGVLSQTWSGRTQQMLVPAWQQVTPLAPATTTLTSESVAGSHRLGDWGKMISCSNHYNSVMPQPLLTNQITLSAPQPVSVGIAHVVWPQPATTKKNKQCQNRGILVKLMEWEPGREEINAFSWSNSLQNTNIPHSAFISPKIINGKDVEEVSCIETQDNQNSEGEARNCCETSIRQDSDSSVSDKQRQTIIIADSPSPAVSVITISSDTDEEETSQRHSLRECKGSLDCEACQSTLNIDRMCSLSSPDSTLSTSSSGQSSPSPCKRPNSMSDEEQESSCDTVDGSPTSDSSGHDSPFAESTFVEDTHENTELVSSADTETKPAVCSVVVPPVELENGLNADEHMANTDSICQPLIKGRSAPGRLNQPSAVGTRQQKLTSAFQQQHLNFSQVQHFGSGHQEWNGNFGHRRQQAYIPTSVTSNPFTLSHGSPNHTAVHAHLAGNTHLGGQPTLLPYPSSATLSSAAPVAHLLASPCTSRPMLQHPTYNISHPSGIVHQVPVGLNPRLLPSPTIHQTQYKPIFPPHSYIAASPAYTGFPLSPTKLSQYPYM
Chain of Insulin-like growth factor 1 receptor (Homo sapiens) (P08069 31-736 limits assumed): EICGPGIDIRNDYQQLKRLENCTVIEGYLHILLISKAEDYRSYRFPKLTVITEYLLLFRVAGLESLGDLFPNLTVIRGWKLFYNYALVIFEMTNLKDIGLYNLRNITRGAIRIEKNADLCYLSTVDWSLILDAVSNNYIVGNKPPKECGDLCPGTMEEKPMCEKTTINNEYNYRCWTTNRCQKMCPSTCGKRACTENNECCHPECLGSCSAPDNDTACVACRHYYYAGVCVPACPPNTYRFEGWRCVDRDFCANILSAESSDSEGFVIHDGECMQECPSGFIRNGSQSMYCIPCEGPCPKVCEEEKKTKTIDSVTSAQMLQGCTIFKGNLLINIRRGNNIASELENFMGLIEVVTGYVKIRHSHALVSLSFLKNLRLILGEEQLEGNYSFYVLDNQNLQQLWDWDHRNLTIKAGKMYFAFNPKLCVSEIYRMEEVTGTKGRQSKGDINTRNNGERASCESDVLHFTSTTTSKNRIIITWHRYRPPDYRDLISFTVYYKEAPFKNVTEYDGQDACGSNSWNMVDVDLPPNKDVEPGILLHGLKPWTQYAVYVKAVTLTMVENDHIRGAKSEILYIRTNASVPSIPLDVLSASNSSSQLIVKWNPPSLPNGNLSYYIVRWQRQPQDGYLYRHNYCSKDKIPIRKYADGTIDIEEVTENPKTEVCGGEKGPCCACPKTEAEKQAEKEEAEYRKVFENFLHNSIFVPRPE
Chain of Insulin-like growth factor 1 receptor (Homo sapiens) (P08069 741-1367 limits assumed): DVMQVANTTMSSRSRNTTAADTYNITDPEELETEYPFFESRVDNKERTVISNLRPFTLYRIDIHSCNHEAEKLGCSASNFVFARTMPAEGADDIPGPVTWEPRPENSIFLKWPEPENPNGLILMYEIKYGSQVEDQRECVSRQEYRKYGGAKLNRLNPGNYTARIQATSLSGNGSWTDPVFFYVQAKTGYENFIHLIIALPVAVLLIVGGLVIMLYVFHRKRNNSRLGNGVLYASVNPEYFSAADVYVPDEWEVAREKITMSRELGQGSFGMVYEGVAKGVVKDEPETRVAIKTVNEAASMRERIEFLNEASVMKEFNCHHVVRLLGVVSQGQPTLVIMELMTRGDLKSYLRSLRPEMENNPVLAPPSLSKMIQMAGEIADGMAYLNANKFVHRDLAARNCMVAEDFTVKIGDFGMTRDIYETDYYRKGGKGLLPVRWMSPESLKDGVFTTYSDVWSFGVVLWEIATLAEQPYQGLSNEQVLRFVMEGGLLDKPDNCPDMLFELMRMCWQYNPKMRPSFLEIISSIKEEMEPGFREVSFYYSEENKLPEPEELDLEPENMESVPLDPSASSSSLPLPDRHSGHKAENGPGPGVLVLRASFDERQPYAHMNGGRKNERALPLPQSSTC
Chain of Protein kinase C eta type (Homo sapiens) (P24723 whole entry): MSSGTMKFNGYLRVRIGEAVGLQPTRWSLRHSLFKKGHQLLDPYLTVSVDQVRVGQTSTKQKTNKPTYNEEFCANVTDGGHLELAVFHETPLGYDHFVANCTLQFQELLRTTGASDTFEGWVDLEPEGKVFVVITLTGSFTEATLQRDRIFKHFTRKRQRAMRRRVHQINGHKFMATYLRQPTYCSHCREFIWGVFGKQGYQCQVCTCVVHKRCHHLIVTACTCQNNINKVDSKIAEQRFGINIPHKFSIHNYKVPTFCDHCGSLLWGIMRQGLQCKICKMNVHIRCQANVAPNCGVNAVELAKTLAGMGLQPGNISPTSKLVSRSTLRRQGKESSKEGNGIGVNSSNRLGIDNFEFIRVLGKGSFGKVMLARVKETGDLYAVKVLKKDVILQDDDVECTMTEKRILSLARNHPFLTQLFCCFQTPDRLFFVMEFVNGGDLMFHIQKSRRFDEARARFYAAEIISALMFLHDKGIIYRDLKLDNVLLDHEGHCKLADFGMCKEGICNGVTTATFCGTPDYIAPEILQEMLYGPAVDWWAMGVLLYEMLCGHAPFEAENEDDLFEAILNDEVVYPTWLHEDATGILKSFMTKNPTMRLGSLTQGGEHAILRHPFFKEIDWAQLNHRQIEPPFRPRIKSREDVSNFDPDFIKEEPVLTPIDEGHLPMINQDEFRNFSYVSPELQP
Chain of Protein kinase C theta type (Homo sapiens) (Q04759 whole entry, looked up): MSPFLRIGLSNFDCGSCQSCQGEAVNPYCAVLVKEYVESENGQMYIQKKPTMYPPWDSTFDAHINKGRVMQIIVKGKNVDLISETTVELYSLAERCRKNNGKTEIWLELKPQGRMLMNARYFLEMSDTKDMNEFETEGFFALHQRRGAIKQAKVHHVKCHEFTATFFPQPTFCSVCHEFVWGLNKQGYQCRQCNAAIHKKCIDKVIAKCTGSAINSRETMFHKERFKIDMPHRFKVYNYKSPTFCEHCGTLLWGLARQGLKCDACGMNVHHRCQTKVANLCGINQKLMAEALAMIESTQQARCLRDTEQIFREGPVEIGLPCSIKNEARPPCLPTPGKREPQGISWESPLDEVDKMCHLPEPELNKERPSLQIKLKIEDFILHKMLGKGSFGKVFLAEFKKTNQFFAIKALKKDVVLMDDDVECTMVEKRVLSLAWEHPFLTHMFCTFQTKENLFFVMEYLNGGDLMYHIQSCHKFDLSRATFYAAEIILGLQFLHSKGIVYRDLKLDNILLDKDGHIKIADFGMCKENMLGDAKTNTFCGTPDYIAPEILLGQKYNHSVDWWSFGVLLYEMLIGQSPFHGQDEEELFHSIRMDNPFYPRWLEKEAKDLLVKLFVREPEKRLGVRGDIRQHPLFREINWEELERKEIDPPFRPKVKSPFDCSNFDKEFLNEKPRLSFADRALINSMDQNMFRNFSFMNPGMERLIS
Chain of Tyrosine-protein kinase HCK (Homo sapiens) (P08631 2-526 limits assumed): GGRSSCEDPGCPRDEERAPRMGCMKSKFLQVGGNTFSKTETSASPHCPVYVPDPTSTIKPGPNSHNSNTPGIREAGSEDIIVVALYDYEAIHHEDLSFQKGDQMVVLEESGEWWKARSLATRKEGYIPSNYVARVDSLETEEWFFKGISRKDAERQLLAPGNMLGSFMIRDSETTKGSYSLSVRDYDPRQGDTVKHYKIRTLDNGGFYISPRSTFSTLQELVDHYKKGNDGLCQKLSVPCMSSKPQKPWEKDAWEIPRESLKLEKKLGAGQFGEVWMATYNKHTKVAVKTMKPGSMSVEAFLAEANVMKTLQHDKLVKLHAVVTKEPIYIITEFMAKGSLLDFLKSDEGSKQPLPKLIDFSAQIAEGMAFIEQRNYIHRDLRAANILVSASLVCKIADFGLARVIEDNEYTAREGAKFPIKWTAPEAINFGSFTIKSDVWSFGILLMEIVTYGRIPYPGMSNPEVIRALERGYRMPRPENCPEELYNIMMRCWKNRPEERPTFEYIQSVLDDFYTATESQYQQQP

Broadly, the residual activity is the signal under treatment as a percentage of the control signal. Turning to `Cc1nc2cc3nc(-c4cccs4)cnc3cc2n1C`, the residual activity in [1] stood at 97%; in experiment [2], 123%; in [3], 79%; in experiment [4], 92%; in experiment [5] it was 67%; in [6], 90%. For the same compound, the residual activity in experiment [7] was found to be 34%; in experiment [8] it was 141%; in [9] it was 61%; in [10], 109%; in [11], 107%; in [12] it was 111%. Also, the residual activity in [13] was 110%; in experiment [14], 110%; in [15], 97% (inactive); in experiment [16], 99%; in [17] it was 94%; in experiment [18], 95%. Moreover, the residual activity in experiment [19] stood at 96%; in [20], 105%.
For `CCOc1cc2ncnc(Nc3cccc(Br)c3)c2cc1OCC`, the residual activity in [1] amounted to 92%; in [2], 97%; in [3], 66%; in [4], 34%; in [5], 6%; in experiment [6], 17%. For the same compound, the residual activity in experiment [7] came out at 4%; in [8] it was 89%; in experiment [9] it was 106%; in experiment [10] it was 69%; in experiment [11], 82%; in experiment [12], 88%. Also, the residual activity is 116% in experiment [13]; 106% in experiment [14]; 87% (inactive) in [15]; 95% in experiment [16]; 101% in experiment [17]; 54% in experiment [18]. Moreover, the residual activity in experiment [19] was determined as 104%; in [20], 113%.
Turning to `O=C1NC(=O)c2cc(Nc3ccc(F)cc3)c(Nc3ccc(F)cc3)cc21`, the residual activity is 99% in [1]; 103% in [2]; 41% in experiment [3]; 63% in experiment [4]; 21% in experiment [5]; 87% in [6]. For the same compound, the residual activity in experiment [7] is 49%; in experiment [8], 102%; in experiment [9], 108%; in experiment [10] it was 101%; in [11], 91%; in experiment [12], 80%. Moreover, the residual activity in [13] was 87%; in experiment [14], 62%; in experiment [15], 91% (inactive); in [16], 106%; in [17], 94%; in [18], 72%. The residual activity in experiment [19] was found to be 101%; in experiment [20] it was 89%.
